From PubChem BioAssay
Rows were chosen to be rich in hits. Some 19% of all compounds tested hit in one or more screens of this group.
MCF10A rerep – DNA re-replication induction in MCF 10a cells; Potency, µM (series often up to 46.1 µM), without a hit: top-dose activity, positive = re-replication, usual class: activators; 2.9% of 350,000 active; MCF 10A DNA re-replication, Hoechst nuclear intensity, 48 h; further: potency means the concentration at half of the fitted maximal effect; % of control where 0% means no effect; nearly all actives have a fitted effect of over 50% in size
SW480 rerep – induces DNA re-replication in SW480 colon adenocarcinoma cells; SW480 DNA re-replication, Hoechst DNA content imaging, 48 h; Potency, µM (doses to about 46.1 µM), without a hit: at the highest dose re-replication activation, most hits filed as activators; 1.8% of 340,000 active; further: potency means the concentration at half of the fitted maximal effect; % of control where 0% means no effect; nearly all actives have a fitted effect of over 55% in size
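DNA re-replication was detected as more nuclei of elevated Hoechst intensity after 48 hr exposure to compound (23 nL pinned per well of 250 cells).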
TDP1 cell noCPT – qHTS for Inhibitors of human tyrosyl-DNA phosphodiesterase 1 (TDP1): qHTS in cells in absence of CPT. 15% of 420,000 active. DT40 Tdp1-/- hTDP1 cells, no CPT, ATP luminescence, 48 h. Potency, µM (series often up to 46.2 µM), for inactives: top-dose activity change, negative = growth inhibition, hits mostly inhibitors; further: potency means the concentration at half of the fitted maximal effect; on the % scale 0 is the no-effect control and ±100 the full control effect; nearly all actives have a fitted effect of over 55% in size
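No-CPT arm: Tdp1-/-;hTDP1 DT40 cells (400/well) plus compounds, incubated ≥48 hr at 37 °C. Readout CellTiter-Glo luminescence.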
BCR signal inh – inhibitors of chronic active B-cell receptor signaling. ABC-DLBCL IkBa-CBG/CBR reporter, luminescence ratio, 4 h. 0.05% of 340,000 active. Potency, µM (top dose mostly 46.1 µM), for the others: at the highest dose activity change, negative = inhibition, hits mostly inhibitors. AID 493014; active means well fitted inhibition curve with a large enough effect in the signal ratio, with a control signal flat, not every such curve was filed as active; inconclusive means small, poorly fitted or top-dose-only effect, or effect the other way, or a change in a side signal; the % refers to the signal ratio;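 further: potency means the concentration at half of the fitted maximal effect; plate controls were basal doxycycline-induced cells for no effect and cells given 10 µM MG132 for full effect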
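TMD8 human ABC-DLBCL cells with doxycycline-inducible IκBα–green luciferase fusion and unfused red luciferase, in 0.5% FBS medium; compounds up to 46 uM, 4 h at 37C. Green/red luminescence ratio, filter-overlap corrected, fitted to concentration-response curves.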
IL-1B inflam inh – inhibitors of inflammasome signaling (IL-1 beta secretion) | THP-1 LPS/ATP IL-1B secretion, AlphaLISA, 16 h; hits give low values | activity change, % at 57.5 µM | 4.7% of 360,000 active; in the data active means activity change below about -50%; inconclusive means mostly about -30% to -49%; further: on the % scale 0 is the no-effect control and ±100 the full control effect
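THP-1 cells pretreated 1 hr with compounds (up to 57.5 uM final), then stimulated with LPS (250 ng/mL final) plus ATP (1.25 mM final); secreted IL-1B measured by AlphaLISA after 16 hr, decreased signal indicating inhibition.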
DT40 TDP1 CPT – growth inhibition of DT40 Tdp1-/-;hTDP1 cells with camptothecin (screen for TDP1 inhibitors); Potency, µM (titrated, usually from 46.2 µM), for inactives: at the highest dose activity change, negative = growth inhibition, usual class: inhibitors; chicken DT40 Tdp1-/-;hTDP1 cells + 20 nM CPT, ATP luminescence, 48 h; AID 686979; 12% of 420,000 active; further: potency means the concentration at half of the fitted maximal effect; on the % scale 0 is the no-effect control and ±100 the full control effect; nearly all actives have a fitted effect of over 55% in size
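Cell growth measured by CellTiter-Glo luminescence after a minimum 48 h, 37 C compound exposure with 20 nM CPT in Tdp1-knockout DT40 cells stably expressing hTDP1, seeded 400/well; qHTS titration format.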
Numbers without * were called inactive; ? = inconclusive; nt = no result given; [ ] = dose if it differs, or a comment. Unless noted, the call rests on the fitted dose curve; in most records, active means well fitted curve in the direction sought with a large enough effect; inconclusive means small, poorly fitted or top-dose-only effect, or another doubt; inactive means no such curve, though single readings can be large; an effect the other way counts as inactive or inconclusive.

SMILES	MCF10A rerep	SW480 rerep	TDP1 cell noCPT	BCR signal inh	IL-1B inflam inh	DT40 TDP1 CPT
Cc1nn(-c2ccccc2)c2sc(C(=O)N3CCc4ccccc4C3)cc12	-4.3%	-0.1%	23.1µM*	?	?	?
CC(C)NC(=O)Nc1cccc2c1O[C@H](CN(C)C(=O)NC1CCCCC1)[C@H](C)CN([C@H](C)CO)C2=O	-8.8%	17.9%	-4.6%	1.2%	15.1	-14.1%
O=C(Nc1ccc(C(=O)N2CCOCC2)cc1)c1ccccc1Cl	nt	nt	2.4%	nt	?	30.4%
CC(C)(C)c1ccc(C(=O)Cn2cnnc2C#N)cc1	-0.2%	?	16.4µM*	?	-6.1	20.6µM*
S=C(NCC1CCCO1)Nc1ccc(Nc2ccccc2)cc1 (stereo not given)	-9.9%	?	?	-22.0%	-18.5	?
Cc1cccn2c(=O)c3cc(C#N)c(=O)n(-c4nnc(SCc5ccccc5F)s4)c3nc12	nt	nt	6.51µM*	nt	nt	?
CC(C)n1c(SCC(=O)Nc2ccc3c(c2)OCO3)nc2c1c(=O)n(C)c(=O)n2C	-2.3%	6.0%	?	-7.3%	13.3	?
CCN(C(=O)CSc1nnc(-c2ccc(OC)cc2)n1C(C)C)C1CCS(=O)(=O)C1 (stereo not given)	-1.1%	1.2%	1.8%	-1.4%	13.8	-1.9%
COc1cc2c(cc1NC(=O)C(F)(F)F)-c1ccc(NC(=O)C(F)(F)F)cc1C2	-2.1%	1.4%	-15.8%	nt	1.8	-17.8%
O=[N+]([O-])c1ccc(N2CCN(c3ccccc3O)CC2)c(Cl)c1	13.7%	10.1%	23.1µM*	-0.6%	?	20.6µM*
CCn1cc(CN2CCN(CCc3ccccc3)C(CCO)C2)c(C)n1 (stereo not given)	3.1%	-3.1%	-1.2%	-23.3%	4.0	4.1%
CCOc1ccc(C(=O)N[C@H](C(=O)Nc2ccc(S(=O)(=O)Nc3nccs3)cc2)C(C)C)cc1	-0.4%	0.7%	-13.7%	6.3%	-7.3	10.8%
O=C(NNS(=O)(=O)c1ccc(Cl)cc1)NC1CCCCC1	-27.2%	-2.4%	-23.2%	-6.5%	27.0	-5.3%
O=C(O[C@@H]1OC2COC(=O)c3cc(O)c(O)c(O)c3-c3c(cc(O)c(O)c3O)C(=O)O[C@@H]([C@H]1O)[C@@H]2O)c1cc(O)c(O)c(O)c1	-5.7%	-30.9%	?	14.5%	29.1	?
Cc1ccc(S(=O)(=O)c2nc(S(C)(=O)=O)sc2N2CCCCCC2)cc1	4.1%	-6.9%	-1.5%	4.9%	-54.4*	-24.5%
CC(C)(C)NC(=O)CSc1nnc(-c2ccccc2)c(-c2ccccc2)n1	-0.5%	-37.2%	?	8.5%	-84.5*	-15.2%
O=C(N/N=C/c1cc(Cl)cc([N+](=O)[O-])c1O)C1CC1	14.8%	-11.5%	-27.7%	7.9%	98.4	-9.8%
CCOC(=O)CSc1nc2ccccc2c(=O)n1Cc1ccco1	-1.0%	0.7%	-10.2%	10.9%	16.0	-0.6%
COC(=O)c1ccc(Cn2cc(/C=C\[N+](=O)[O-])c3ccccc32)o1	?	?	?	?	-102.4*	?
COc1ccc(CN2CCC3(CC2)c2ccccc2[C@@H](NC(=O)c2ccco2)[C@@H]3OC)c(O)c1	nt	nt	-14.6%	nt	nt	-7.7%[9.04 µM]
CCCN1C[C@@H](C)[C@@H](OC)CN(C)C(=O)c2ccc(NC(=O)c3cccc(F)c3)cc2OC[C@H]1C	nt	nt	-8.1%	nt	16.6	0.5%
COCC(=O)N1C[C@H](C)[C@H](OC)CN(C)C(=O)c2cc(NC(=O)Nc3cccc(F)c3)ccc2OC[C@@H]1C	nt	nt	10.3µM*	nt	-28.9	11.6µM*
Cc1cc(/C=N/n2cnnc2)c(C)n1-c1ccc(OCc2ccc(Cl)cc2Cl)cc1	1.46µM*	14.1%	5.8µM*	-15.4%	-80.2*	7.31µM*
COc1ccccc1-c1nnc(NC(=O)c2ccc(S(=O)(=O)N(C)Cc3ccccc3)cc2)o1	?	20.6µM*	9.2µM*	1.2%	33.7	13µM*
CCOc1ccc(CSC(=N)N)cc1	15.4%	-6.1%	18.4µM*	-9.4%	22.3	25.9µM*
SMILES	MCF10A rerep	SW480 rerep	TDP1 cell noCPT	BCR signal inh	IL-1B inflam inh	DT40 TDP1 CPT
COc1ccccc1-c1cnc(C(O)c2cccc(CN3CCCCC3)c2)[nH]1 (stereo not given)	nt	nt	-12.0%	nt	31.1	1.0%
O=C(Nc1cccc(F)c1)Nc1ccc2c(c1)OCO2	0.8%	?	?	?	-66.8*	?
CC1(C(=O)NCc2ccccc2Br)CCN1C(=O)C1(c2ccc(Cl)cc2)CC1 (stereo not given)	nt	nt	?	nt	-28.1	?
C=C(CO)C1Cc2c(ccc3c2OC2COc4cc(OC)c(OC)cc4C2C3=O)O1 (stereo not given)	nt	nt	0.237µM*	nt	nt	0.299µM*
Cc1c(-c2ccc(Br)cc2)nc2ccccn12	?	-3.6%	?	12.3%	-80.9*	-29.8%
CCOC(=O)[C@]12CCCC=C1N(Cc1ccccc1)C(=O)[C@H](CC(=O)NCc1ccc(C)o1)C2	nt	nt	?	nt	-23.7	?
CC(C)=CCC[C@H](C)C[C@@H]1Cc2[nH][nH]c(=O)c2[C@@H](c2ccc(F)cc2)O1	nt	nt	?	nt	-16.8	?
CCCNC(=O)c1cc(C2CCCN(C(=O)c3ccccc3)C2)on1 (stereo not given)	nt	nt	-0.2%	nt	19.9	4.2%
O=C(c1cc(-c2ccncc2)nc2ccc(Br)cc12)N1CCN(Cc2ccc3c(c2)OCO3)CC1	?	-0.8%	23.1µM*	-9.1%	-62.9*	?
CCOC(=O)c1c(NC(=O)c2ccc(N3C(=O)[C@@H]4[C@H](C3=O)[C@H]3C=C[C@@H]4C3)cc2)sc2c1CCCC2	-2.0%	0.0%	23.1µM*	8.1%	27.2	-85.2%
